Assay results as given in PubChem BioAssay AID720568 (Broad Institute, 2013).
Entries with a potency or affinity are not part of this list. Active and inactive are the calls of the source. No rule for the calls is given here.

Assay: toxicity toward HepG2 hepatoma cells – cell-based, dry powder samples, cytotoxicity control, dose response (AID 720568)
Details: plate reader; series mostly up to 15 µM

SMILES | outcome
CCCCOc1ccccc1C1CC(=O)NC2=C1C(=O)CCC2 (stereo not drawn) | inactive
Cc1ccc(/C=N/NC(=O)C2COc3ccccc3O2)s1 (stereo not drawn) | inactive
COc1cc(-c2nnc(SCC3(c4ccc(Br)cc4)OCCO3)o2)cc(OC)c1OC | inactive
COc1ccccc1CSc1nnc(-c2ccccc2)o1 | inactive
CC(=O)N1CCC(=O)c2cc3ccccc3cc21 | inactive
Cc1cc(C)cc(C(=O)N2CC(=O)Nc3ccccc32)c1 | inactive
CCOC(=O)c1ccc(Oc2cc(C)nc(SC)n2)cc1 | inactive
CCOc1ccc(NC(=O)c2cc(OC)nc3ccccc23)cc1 | inactive
COc1ccc2c(COC(=O)c3cccc(S(=O)(=O)NCC(C)C)c3)cc(=O)oc2c1 | inactive
COc1ccccc1OCC(=O)NNC(=O)c1ccoc1C | inactive
COc1ccccc1-c1nnc(SCc2ccccc2)o1 | inactive
CCN(CC)CCC(=O)Nc1cccc2c1C(=O)c1ccccc1C2=O | inactive
Cc1ccc(C(=O)c2cc([N+](=O)[O-])ccc2N2CCOCC2)cc1C | inactive
COc1cccc(N2CCN(C(=O)c3ccc(CS(=O)c4ccc(C)cc4)o3)CC2)c1 (stereo not drawn) | inactive
CCn1c2ccccc2c2cc(NC(=O)c3cc(OC)c(OC)c(OC)c3)ccc21 | inactive
CCCOC(=O)c1[nH]c2c(c1C)C(=O)CC(c1cccs1)C2 (stereo not drawn) | inactive
C/C(=N\NC(=O)c1c([N+](=O)[O-])c(C)nn1C)c1ccc(NC(=O)C2CCCC2)cc1 | inactive
Brc1ccc(CSc2nnc(-c3ccccc3)o2)cc1 | inactive
CCN(CC)CCCNc1nc2cc(OC)c(OC)cc2c2nc(-c3ccccc3)nn12 | inactive

SMILES | outcome
Cc1ccc(CCC(=O)Nc2ncc(Cc3cc(Cl)ccc3Cl)s2)o1 | inactive
COc1ccc(NC(=O)C(=O)c2cn(CC(=O)N3CCCC3)c3ccccc23)cc1 | inactive
O=C(N/N=C/c1ccc(Cl)cc1)c1sccc1OCc1ccc(F)cc1 | inactive
Cc1cc(C)nc(/N=C(\N)Nc2ccc(OCc3ccccc3)cc2)n1 | inactive
CCOc1ccc(S(=O)(=O)NCc2ccccn2)cc1NC(=O)c1ccccc1F | inactive
Cc1[nH][nH]c(=O)c1C(c1ccc(-c2ccc(Cl)c(Cl)c2)o1)c1c(C)[nH][nH]c1=O | inactive
O=C(Cc1ccccc1)c1nnc(-c2ccccc2)o1 | inactive
Cc1ccc(Oc2ccc(S(=O)(=O)N3CCOCC3)cc2C(N)=O)c(-n2nc3ccccc3n2)c1 | inactive
CCCNS(=O)(=O)c1cccc(C(=O)OCc2cc(=O)oc3cc(OC)ccc23)c1 | inactive
CCOC(=O)COc1cccc2c(=O)n(CC(=O)NCc3ccccc3)ccc12 | inactive
COc1cc(Nc2c3c(nc4ccccc24)CCCC3)cc(OC)c1OC | inactive
CC(=O)c1cccc(NC(=O)CSc2ncc(C(=O)Nc3ccccc3)c(=O)n2C)c1 | inactive
Cc1cc(NC(=O)CSc2nc(-c3ccco3)cc(C(F)(F)F)n2)no1 | inactive
COC(=O)c1cn(C(=O)c2ccc(OC)cc2)c2ccccc12 | inactive
COc1ccc(-c2nnc(SCc3ccccc3)o2)cc1 | inactive
Cc1cnc(NC(=O)c2cc(S(=O)(=O)N(C)C)ccc2N2CCCC2)s1 | inactive
Cc1cccc(C)c1OCCNC(=O)C(=O)NCc1ccco1 | inactive
Cc1cc(=O)[nH]c(N/N=C/c2cc(C)n(CC(F)(F)F)c2C)n1 | inactive
CCC1=Nc2cc(C(=O)NCCCOC)ccc2Sc2ccccc21 | inactive
